# Values joined by “and” are separate entries in the source; they are usually repeats but may differ in a detail not shown here. Identical values can stand only once. Records with an inconclusive call do not appear. Active and inactive are the calls of the source.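 Rule for the calls, unless noted: active = binding below the plate cutoff, the plate median minus 3 SD, with a reading above zero; inconclusive = below the plate cutoff but reading exactly zero; inactive = the rest.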
# How the values were obtained:
# [1] = rapamycin-like changes in RPL19A-GFP expression – cell-based, S. cerevisiae, multiplex flow cytometry, primary screen (AID 1862; in the data active = percent of DMSO control GFP below about 86%;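 note: lower values mimic rapamycin by blocking the RPL19A rise seen in DMSO cells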); settings: S. cerevisiae RPL19A-GFP strain, flow cytometry fluorescence, 3 h; at 10 µM; stronger effect = lower value
# [2] = TOR pathway GLN3 branch reporter MEP2-GFP changes – S. cerevisiae, multiplex flow cytometry, primary screen (AID 1867;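 active = GFP response, as percent of the DMSO control, above the screen-wide mean plus 3 SD, about 139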;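 note: median GFP channel fluorescence of barcode-gated MEP2-GFP cells measured by flow cytometry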); settings: S. cerevisiae MEP2-GFP strain, 3 h, at 10 µM, stronger effect = higher value, 100% means same as DMSO wells
# [3] = TOR pathway RTG branch CIT2 reporter changes – S. cerevisiae, GFP fusion, multiplex flow cytometry, primary screen (AID 1870;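 active = percent response above a set limit, the screen-wide mean plus 3 SD, cut at about 130% in these data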;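 note: barcoded CIT2-GFP strain pooled with four other GFP strains with rapamycin as positive control; median GFP fluorescence per well over plate mean of DMSO wells so 100% = DMSO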); settings: S. cerevisiae CIT2-GFP expression, 3 h, at 10 µM, stronger effect = higher value
# [4] = TOR pathway LAP4-GFP level changes – S. cerevisiae, multiplex flow cytometry, primary screen (AID 1873;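 active = GFP signal, as percent of the solvent control, above the screen mean plus 3 SD, about 149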); settings: S. cerevisiae LAP4-GFP expression, 3 h, at 10 µM, stronger effect = higher value
# [5] = yeast AGP1-GFP level changes, GLN3 branch – cell-based, multiplex flow cytometry, S. cerevisiae, primary screen (AID 1887;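 active = GFP signal above the screen-wide mean plus 3 SD, that is over about 124.5% of the solvent control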;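 note: AGP1-GFP fusion strain of S. cerevisiae within a five-strain barcoded multiplex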); settings: 3 h, at 10 µM, stronger effect = higher value
# [6] = reduced mouse 2C T cell binding to pMHC/ICAM-1 vesicles – MLPCN validation set, flow cytometry, LFA-1/ICAM-1 modulator project, pilot screen (AID 2523;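 active = response below a set limit, under 55% cells CD8-positive and vesicle-bound, and CD8 cells' 90th-percentile brightness under 279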;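 for vesicle binding response: mean PE anti-B7-1 fluorescence of CD8+ cells relative to row control; 100% = QL9-loaded vesicles with DMSO vehicle in the same plate row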); settings: 2C mouse CD8+ T cells, at 7 µM, stronger effect = lower value; double positive events: measured here: CD8+/vesicle+ event percentage
# [7] = target: Integrin beta-1 (Homo sapiens) + Integrin alpha-4 (Homo sapiens) (UniProt P13612+P05556); test: alpha4beta1 integrin LIBS antibody binding reduction – U937 cells, HUTS-21 mAb, flow cytometry, validation set, VLA-4 allosteric modulator project, pilot screen (AID 2674;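 active = inhibition above 50%, about 3 SD of the validation set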;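 note: antibody binding induced by the VLA-4 ligand LDV present at three times its Kd; 0% = LDV ligand with antibody and no compound and 100% = antibody without LDV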); settings: HUTS-21 LIBS mAb binding, at 6.7 µM, stronger effect = higher value, binding induced by LDV ligand
# [8] = calorie-restriction mimetic ROS inhibitors, yeast – validation compound set, pilot screen (AID 2706;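 active = superoxide response below 65% of plate, a cut near 3 SD across the whole screen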;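 note: yeast exposed to compound for one week at 30 degrees C before staining; 100% = mean of all compound wells on the same plate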); settings: S. cerevisiae aging, superoxide DHE fluorescence; at 10 µM; stronger effect = lower value
# [9] = target: Beta-adrenergic receptor kinase 1 (Homo sapiens) (UniProt P25098); test: GRK2 binders displacing RNA aptamer, biochemical, validation, human GRK2, bead flow cytometry (AID 488806;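 active = aptamer binding inhibition above 30%, about 3 SD of noise from non-fluorescent compounds; inactive = inhibition at or below 30%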); settings: bead-bound GRK2, FAM-aptamer displacement, at 10 µM, stronger effect = higher value
# [10] = target: Beta-2 adrenergic receptor (Homo sapiens) (UniProt P07550); test: agonist-induced loss of surface beta2AR – cell-based, FAP fluorogen, flow cytometry, validation set, pilot screen (AID 504459;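 active = percent response above 42, roughly 3 SD of non-fluorescent test compounds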;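 note: agonist-driven loss of surface beta2AR via internalization measured by FAP dye flow cytometry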); settings: Am2.2-beta2AR cells, at 10 µM, stronger effect = higher value
# [11] = target: AP-2 complex subunit beta (Homo sapiens) (UniProt P63010); test: beta-arrestin/AP2 interaction blockers – biochemical, validation set, GST-AP2 beads, flow cytometry, pilot screen (AID 504541;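 active = inhibition above 54%, about 3 SD of non-fluorescent compounds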;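 note: AP2 carries R879A mutation and is captured from E. coli lysate; bead-bound FITC arrestin peptide fluorescence measuring arrestin peptide binding to AP2; 0% = DMSO wells and 100% = excess unlabeled arrestin peptide control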); settings: FITC arrestin peptide, at 10 µM, stronger effect = higher value, AP2 beta2 appendage fragment, R879A mutant
# [12] = cytosolic pH regulators acting via V-ATPase – S. cerevisiae, pHLuorin, HTS validation (AID 504600; in the data active = response above about 15%;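 note: plate controls were DMSO for no effect and reference compound for full effect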); settings: V-ATPase proton transport, at 10 µM, stronger effect = higher value
# [13] = system: anti-desmoglein-3 scFv antibody binding to human DSG3; test: blockers of pathogenic pemphigus antibody–desmoglein-3 binding – biochemical, validation compound set, bead-based, flow cytometry, pilot screen (AID 588368); settings: Protein G beads, DSG3-Fc, scFv-GFP binding, at 10 µM, stronger effect = lower value;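 note: signal is the median channel fluorescence of bead-bound GFP antibody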
# [14] = Nile Red efflux blockade in pump-expressing yeast – validation compound set, multiplex, phenotypic, pilot screen (AID 588506;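 active = efflux inhibition above 0.42, the validation set average plus 4 SD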;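 note: Nile Red retained in cells so higher fluorescence means more efflux inhibition; 0 = negative control wells and 1 = enniatin B 25 µM full block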); settings: S. cerevisiae pump-expressing triplex, Nile Red efflux flow cytometry; at 10 µM; stronger effect = higher value; the pumps come from Candida albicans
# [15] = target: ATP-binding cassette sub-family B member 6 (Homo sapiens) (UniProt Q9NP58); test: blockers of ABCB6-driven porphyrin uptake – K562-ABCB6 cells, flow cytometry, validation set, pilot screen (AID 588550;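 active = inhibition above the screen-wide mean plus 3 SD, about 51%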;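 note: 0% = DMSO wells and 100% = benzethonium chloride 70 µM positive control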); settings: K562-ABCB6 porphyrin accumulation, 1 h, at 10 µM, stronger effect = higher value
# [16] = AML differentiation inducers, ER-HoxA9 marrow cells – cell-based, GFP/MAC1 double positive, flow cytometry, validation set, primary screen (AID 588685;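 active = differentiation response of at least 50%, scaled between solvent and reference control, from cells with both markers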;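 note: compound exposure lasts four days before antibody staining and flow analysis; 0% = DMSO wells and 100% = 5 µM fulvestrant positive control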); settings: stronger effect = higher value, normalized: vehicle 0, fulvestrant 100
# Sequence of AP-2 complex subunit beta (Homo sapiens) (P63010 whole entry, looked up, the tested form may be a part, one chain of several): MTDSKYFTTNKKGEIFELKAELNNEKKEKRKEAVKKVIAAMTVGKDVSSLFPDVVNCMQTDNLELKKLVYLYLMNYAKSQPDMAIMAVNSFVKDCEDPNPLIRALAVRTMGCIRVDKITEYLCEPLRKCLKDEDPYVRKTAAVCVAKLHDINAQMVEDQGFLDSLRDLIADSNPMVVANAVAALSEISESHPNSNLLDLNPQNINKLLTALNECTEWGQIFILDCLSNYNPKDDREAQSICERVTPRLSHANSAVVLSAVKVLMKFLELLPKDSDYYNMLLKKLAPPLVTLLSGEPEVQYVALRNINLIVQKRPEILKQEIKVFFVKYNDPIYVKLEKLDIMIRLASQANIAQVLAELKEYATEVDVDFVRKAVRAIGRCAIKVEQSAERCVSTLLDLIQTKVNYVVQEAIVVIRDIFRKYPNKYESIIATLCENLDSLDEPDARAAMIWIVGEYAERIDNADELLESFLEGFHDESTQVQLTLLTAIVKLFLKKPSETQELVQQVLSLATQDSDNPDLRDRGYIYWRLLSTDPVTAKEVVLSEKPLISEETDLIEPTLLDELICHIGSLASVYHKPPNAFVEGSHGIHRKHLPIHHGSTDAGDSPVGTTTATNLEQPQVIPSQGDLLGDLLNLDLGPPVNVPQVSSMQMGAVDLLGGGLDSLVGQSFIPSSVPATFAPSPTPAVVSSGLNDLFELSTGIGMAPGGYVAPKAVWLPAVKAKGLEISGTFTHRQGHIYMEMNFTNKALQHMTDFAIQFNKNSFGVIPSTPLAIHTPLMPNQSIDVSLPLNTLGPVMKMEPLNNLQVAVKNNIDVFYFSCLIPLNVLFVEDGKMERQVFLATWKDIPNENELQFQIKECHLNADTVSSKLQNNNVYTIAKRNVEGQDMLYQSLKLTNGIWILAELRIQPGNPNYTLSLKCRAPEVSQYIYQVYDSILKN
# Sequence of Integrin beta-1 (Homo sapiens) + Integrin alpha-4 (Homo sapiens) (P05556 whole entry, looked up): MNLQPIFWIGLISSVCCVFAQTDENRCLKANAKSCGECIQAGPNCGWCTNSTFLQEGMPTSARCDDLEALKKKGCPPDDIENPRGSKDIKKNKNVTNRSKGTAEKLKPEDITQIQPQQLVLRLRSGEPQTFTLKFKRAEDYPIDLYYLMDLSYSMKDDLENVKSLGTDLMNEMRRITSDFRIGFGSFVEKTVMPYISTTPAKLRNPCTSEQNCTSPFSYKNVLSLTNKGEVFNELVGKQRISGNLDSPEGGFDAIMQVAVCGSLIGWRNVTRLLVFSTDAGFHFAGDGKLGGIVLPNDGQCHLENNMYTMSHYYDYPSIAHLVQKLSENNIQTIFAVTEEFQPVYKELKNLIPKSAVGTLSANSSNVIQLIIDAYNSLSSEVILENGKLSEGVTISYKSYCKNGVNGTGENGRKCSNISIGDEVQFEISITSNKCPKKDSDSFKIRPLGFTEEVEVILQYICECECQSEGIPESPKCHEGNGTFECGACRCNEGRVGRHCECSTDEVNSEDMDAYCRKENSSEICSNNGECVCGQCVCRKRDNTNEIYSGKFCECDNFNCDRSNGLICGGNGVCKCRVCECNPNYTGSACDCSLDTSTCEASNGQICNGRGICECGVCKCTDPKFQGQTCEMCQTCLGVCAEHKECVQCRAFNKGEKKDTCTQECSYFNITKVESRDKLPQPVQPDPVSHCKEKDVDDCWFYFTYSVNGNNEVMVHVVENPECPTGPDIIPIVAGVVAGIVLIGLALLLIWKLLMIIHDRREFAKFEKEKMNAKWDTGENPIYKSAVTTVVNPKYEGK
# Sequence of Integrin beta-1 (Homo sapiens) + Integrin alpha-4 (Homo sapiens) (P13612 whole entry, looked up): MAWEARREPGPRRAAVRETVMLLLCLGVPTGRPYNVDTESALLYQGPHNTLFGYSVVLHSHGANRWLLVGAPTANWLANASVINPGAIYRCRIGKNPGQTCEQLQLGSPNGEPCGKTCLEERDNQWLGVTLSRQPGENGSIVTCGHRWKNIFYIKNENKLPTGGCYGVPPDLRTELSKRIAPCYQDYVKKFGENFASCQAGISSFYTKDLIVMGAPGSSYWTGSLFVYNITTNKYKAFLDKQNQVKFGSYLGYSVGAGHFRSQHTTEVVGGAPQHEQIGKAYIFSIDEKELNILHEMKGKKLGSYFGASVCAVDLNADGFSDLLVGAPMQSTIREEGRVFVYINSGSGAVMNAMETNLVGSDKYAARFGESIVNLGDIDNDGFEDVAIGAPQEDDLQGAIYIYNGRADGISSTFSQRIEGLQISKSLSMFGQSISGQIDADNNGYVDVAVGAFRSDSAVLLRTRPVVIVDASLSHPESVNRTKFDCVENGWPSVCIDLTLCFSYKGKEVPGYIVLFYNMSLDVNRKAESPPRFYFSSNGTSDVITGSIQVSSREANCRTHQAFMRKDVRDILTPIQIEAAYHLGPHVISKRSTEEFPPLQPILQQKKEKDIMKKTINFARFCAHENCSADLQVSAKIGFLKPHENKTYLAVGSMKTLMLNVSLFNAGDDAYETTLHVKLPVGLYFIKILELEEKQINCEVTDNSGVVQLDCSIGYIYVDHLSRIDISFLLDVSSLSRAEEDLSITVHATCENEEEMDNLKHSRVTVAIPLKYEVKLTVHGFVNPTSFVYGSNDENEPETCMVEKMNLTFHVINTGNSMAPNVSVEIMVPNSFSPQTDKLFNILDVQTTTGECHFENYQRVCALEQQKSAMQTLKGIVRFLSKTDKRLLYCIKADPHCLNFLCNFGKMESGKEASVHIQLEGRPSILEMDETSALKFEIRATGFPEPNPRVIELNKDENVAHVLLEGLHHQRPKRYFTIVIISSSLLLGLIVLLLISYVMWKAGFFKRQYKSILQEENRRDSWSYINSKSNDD
# Sequence of Beta-adrenergic receptor kinase 1 (Homo sapiens) (P25098 whole entry, looked up): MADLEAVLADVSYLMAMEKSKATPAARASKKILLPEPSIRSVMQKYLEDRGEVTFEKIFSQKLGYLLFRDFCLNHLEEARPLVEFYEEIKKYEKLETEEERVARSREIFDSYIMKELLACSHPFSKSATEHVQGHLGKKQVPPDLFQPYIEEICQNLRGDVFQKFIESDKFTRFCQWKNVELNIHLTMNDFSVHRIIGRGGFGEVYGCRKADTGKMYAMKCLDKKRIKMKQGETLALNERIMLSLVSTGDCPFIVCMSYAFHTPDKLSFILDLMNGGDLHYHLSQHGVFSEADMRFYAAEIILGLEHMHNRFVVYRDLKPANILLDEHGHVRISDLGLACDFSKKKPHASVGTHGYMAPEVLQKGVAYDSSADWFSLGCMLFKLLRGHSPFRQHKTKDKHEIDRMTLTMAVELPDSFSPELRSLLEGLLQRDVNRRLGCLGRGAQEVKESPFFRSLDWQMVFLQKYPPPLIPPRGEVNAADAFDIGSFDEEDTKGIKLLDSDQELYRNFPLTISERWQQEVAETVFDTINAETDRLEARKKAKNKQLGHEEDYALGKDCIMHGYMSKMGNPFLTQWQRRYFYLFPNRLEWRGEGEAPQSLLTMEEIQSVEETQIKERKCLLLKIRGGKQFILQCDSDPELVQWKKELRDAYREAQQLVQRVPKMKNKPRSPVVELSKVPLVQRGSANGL
# Sequence of Beta-2 adrenergic receptor (Homo sapiens) (P07550 whole entry, looked up): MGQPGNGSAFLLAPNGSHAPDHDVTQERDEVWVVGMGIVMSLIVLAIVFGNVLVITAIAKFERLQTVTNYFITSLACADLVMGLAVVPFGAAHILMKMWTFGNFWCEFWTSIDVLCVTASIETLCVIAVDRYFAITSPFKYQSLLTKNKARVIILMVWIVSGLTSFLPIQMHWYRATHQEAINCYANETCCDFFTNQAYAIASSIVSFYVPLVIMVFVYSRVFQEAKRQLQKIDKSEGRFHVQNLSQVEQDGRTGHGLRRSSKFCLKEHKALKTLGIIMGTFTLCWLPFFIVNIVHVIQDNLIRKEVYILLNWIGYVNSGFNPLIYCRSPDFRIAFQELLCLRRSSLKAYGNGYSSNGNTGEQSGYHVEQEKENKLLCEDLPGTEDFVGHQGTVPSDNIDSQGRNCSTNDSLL
# Sequence of ATP-binding cassette sub-family B member 6 (Homo sapiens) (Q9NP58 whole entry, looked up): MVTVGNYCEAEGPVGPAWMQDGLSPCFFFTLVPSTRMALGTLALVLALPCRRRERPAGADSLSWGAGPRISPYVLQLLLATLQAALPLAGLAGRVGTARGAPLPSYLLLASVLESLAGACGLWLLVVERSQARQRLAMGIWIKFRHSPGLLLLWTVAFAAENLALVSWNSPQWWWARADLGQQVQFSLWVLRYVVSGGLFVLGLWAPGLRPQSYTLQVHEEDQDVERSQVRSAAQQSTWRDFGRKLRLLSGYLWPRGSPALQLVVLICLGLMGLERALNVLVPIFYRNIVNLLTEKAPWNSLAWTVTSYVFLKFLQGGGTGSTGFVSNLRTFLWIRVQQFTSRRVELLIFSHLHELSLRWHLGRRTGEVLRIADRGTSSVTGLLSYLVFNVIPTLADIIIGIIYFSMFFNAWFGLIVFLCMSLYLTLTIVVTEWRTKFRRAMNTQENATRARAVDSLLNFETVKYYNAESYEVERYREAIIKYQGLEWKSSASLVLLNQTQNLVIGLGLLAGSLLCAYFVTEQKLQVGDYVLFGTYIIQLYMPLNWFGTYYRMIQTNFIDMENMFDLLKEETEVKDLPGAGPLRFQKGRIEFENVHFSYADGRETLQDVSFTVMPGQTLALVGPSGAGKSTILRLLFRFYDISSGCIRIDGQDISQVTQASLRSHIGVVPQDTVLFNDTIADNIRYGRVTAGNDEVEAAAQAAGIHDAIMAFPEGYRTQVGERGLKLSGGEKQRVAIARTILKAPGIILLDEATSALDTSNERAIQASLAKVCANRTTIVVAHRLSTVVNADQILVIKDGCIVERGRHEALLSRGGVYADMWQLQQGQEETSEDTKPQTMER
SMILES,percent of DMSO control GFP [1],GFP response vs DMSO [2],percent response of DMSO control [3],GFP response vs DMSO [4],"GFP response, % of DMSO [5]",double positive events [6],vesicle binding response [6],inhibition [7],superoxide response (% of plate) [8],aptamer binding inhibition [9],response [10],inhibition [11],response [12],binding (% of control) [13],efflux inhibition (fraction of control) [14],inhibition [15],differentiation response [16]
C[C@]12CC[C@@H]3c4ccc(O)cc4[C@@H](O)C[C@H]3[C@@H]1CC[C@@H]2O,103% (inactive),101% (inactive),108% (inactive),98% (inactive),104% (inactive),59.1%,53.4% (inactive),5.61% (inactive),106% (inactive),26% (inactive),-0.21% (inactive),-3.62% (inactive),-0.11% (inactive),102% (inactive),-0.29 (inactive),11% (inactive),-3.11% (inactive)
O=C(O)C1[C@H]2C(=O)N(C3CCCC3)C[C@]23C=C[C@H]1O3 (stereo partly specified),99.5% (inactive),104% (inactive),101% (inactive),121% (inactive),113% (inactive),57.9%,153% (inactive),11.7% (inactive),88% (inactive),-2% (inactive),-17.8% (inactive),-2.45% (inactive),-1.21% (inactive),101% (inactive),0.04 (inactive),1% (inactive),-6.96% (inactive)
O=C(CCCn1c(=O)oc2ccccc21)N1CCN(c2ccc(F)cc2)CC1,101% (inactive),93% (inactive),103% (inactive),77.7% (inactive),91.4% (inactive),46.7%,9.2% (active),-1.79% (inactive),111% (inactive),1% (inactive),10.4% (inactive),-3.97% (inactive),1.31% (inactive),102% (inactive),0.15 (inactive),9% (inactive),-26.4% (inactive)
COc1ccc(/C=C(/C#N)c2cccnc2)cc1OC,101% (inactive),104% (inactive),94.9% (inactive),99.4% (inactive),99.1% (inactive),54.1%,6.8% (active),-13.2% (inactive),98.6% (inactive),3% (inactive),-1.52% (inactive),23.7% (inactive),0.34% (inactive),105% (inactive),0.42 (inactive),2% (inactive),17.1% (inactive)
CSc1cccc(NC(=O)/C=C/c2ccccc2)c1,91.3% (inactive),90.5% (inactive),88.6% (inactive),83.1% (inactive),80.5% (inactive),62.5%,219% (inactive),15.2% (inactive),114% (inactive),1% (inactive),1.66% (inactive),7.39% (inactive),1.17% (inactive),104% (inactive),-0.38 (inactive),10% (inactive),9.01% (inactive)
CCNC1=C(Cl)C(=O)c2ccccc2C1=O,104% (inactive),104% (inactive),91.8% (inactive),127% (inactive),113% (inactive),59.8%,159% (inactive),21% (inactive),229% (inactive),3% (inactive),-20% (inactive),-22.4% (inactive),1.03% (inactive),104% (inactive),-0.09 (inactive),-12% (inactive),0.92% (inactive)
Cc1cccc(-c2ncc(CN3CCN(CC(C)C)C(CCO)C3)cn2)c1 (stereo unspecified),104% (inactive),100% (inactive),108% (inactive),76.2% (inactive),99.2% (inactive),65.5%,344% (inactive),-3.57% (inactive),97.3% (inactive),2% (inactive),-5.5% (inactive),-1.77% (inactive),3.08% (inactive),101% (inactive),0.02 (inactive),15% (inactive),4.15% (inactive)
CCCCCCC(=O)N(O)C1CC(=O)N(Cc2ccccc2)C1=O (stereo unspecified),106% (inactive),101% (inactive),107% (inactive),94% (inactive),101% (inactive),59.7%,191% (inactive),-0.45% (inactive),103% (inactive),1% (inactive),-3.98% (inactive),6.86% (inactive),0.52% (inactive),100% (inactive),-0.01 (inactive),9% (inactive),-4.64% (inactive)
CC(C)CN1CCN(Cc2cccn2-c2ccccn2)CC1CCO (stereo unspecified),90.9% (inactive),113% (inactive),103% (inactive),80.3% (inactive),95.9% (inactive),64.2%,241% (inactive),22.9% (inactive),114% (inactive),-2% (inactive),-7.51% (inactive),-9.17% (inactive),74.8% (active),102% (inactive),0.48 (active),16% (inactive),1.64% (inactive)
CCCCCCCCNC(C)C(O)c1ccc(SC(C)C)cc1 (stereo unspecified),93.5% (inactive),130% (inactive),102% (inactive),85.3% (inactive),92.2% (inactive),38.1%,47.2% (active),-12% (inactive),115% (inactive),-13% (inactive),10.9% (inactive),15.9% (inactive),-2.14% (inactive),109% (inactive),-0.17 (inactive),11% (inactive),2.46% (inactive)
Nc1ccc(C(=O)O)c(O)c1,102% (inactive),106% (inactive) and 107% (inactive),99.7% (inactive) and 96.7% (inactive),100% (inactive) and 111% (inactive),104% (inactive) and 106% (inactive),61.7% and 60.8%,199% (inactive) and 232% (inactive),-2.43% (inactive) and 6.4% (inactive),95.4% (inactive) and 103% (inactive),5% (inactive) and 4% (inactive),-5.54% (inactive) and 8.67% (inactive),-7.61% (inactive) and 3.32% (inactive),-2.48% (inactive) and -0.83% (inactive),103% (inactive) and 100% (inactive),0.28 (inactive) and -0.03 (inactive),3% (inactive) and 8% (inactive),-7.5% (inactive) and -31.2% (inactive)
C/C(=N\NC(=O)C1(C)CC1(Br)Br)c1ccc([N+](=O)[O-])cc1 (stereo unspecified),105% (inactive),99.3% (inactive),105% (inactive),85.5% (inactive),104% (inactive),65.3%,390% (inactive),-0.45% (inactive),83.6% (inactive),6% (inactive),-9.52% (inactive),-5.83% (inactive),26.1% (active),98.5% (inactive),-0.17 (inactive),1% (inactive),13.9% (inactive)
COc1ccc(-c2cc(=O)oc3cc(OC(C)C(=O)O)ccc23)cc1 (stereo unspecified),107% (inactive),94.7% (inactive),93.8% (inactive),104% (inactive),107% (inactive),63.4%,124% (inactive),11.7% (inactive),115% (inactive),3% (inactive),-24.8% (inactive),6.04% (inactive),1.91% (inactive),108% (inactive),0 (inactive),3% (inactive),19.6% (inactive)
COc1ccc(CCNC(=O)c2ccc(Cl)cc2)cc1OC,103% (inactive),109% (inactive),107% (inactive),121% (inactive),111% (inactive),59.6%,196% (inactive),2.93% (inactive),107% (inactive),-1% (inactive),6.98% (inactive),-0.98% (inactive),-0.59% (inactive),104% (inactive),0.39 (inactive),-7% (inactive),-17.7% (inactive)
CC(C)=CC/C=C1\CCC(C(=O)O)C(C(=O)O)C1 (stereo unspecified),89.5% (inactive),123% (inactive),95.2% (inactive),81.4% (inactive),87.5% (inactive),63.2%,160% (inactive),-14.9% (inactive),91.6% (inactive),6% (inactive),-0.75% (inactive),-6.38% (inactive),1.64% (inactive),103% (inactive),-0.35 (inactive),14% (inactive),-2.46% (inactive)
C[N+]1(C2CCC3CCCC2C3O)CCCCC1 (stereo unspecified),108% (inactive),100% (inactive),115% (inactive),82.8% (inactive),103% (inactive),64.9%,326% (inactive),-2.53% (inactive),94.2% (inactive),1% (inactive),-9.71% (inactive),-10.4% (inactive),3.03% (inactive),99.3% (inactive),-0.1 (inactive),32% (inactive),4.15% (inactive)
COc1cc2c(cc1OC)C1(CCCC1)CNC2c1cccc([N+](=O)[O-])c1 (stereo unspecified),99.3% (inactive),103% (inactive),95.8% (inactive),109% (inactive),92.8% (inactive),54.7%,235% (inactive),-57.8% (inactive),99.7% (inactive),-2% (inactive),23.6% (inactive),-2.35% (inactive),35.2% (active),99.1% (inactive),0.05 (inactive),4% (inactive),-8.8% (inactive)
CC[C@H]1CN2CCc3cc(OC)c(OC)cc3[C@@H]2C[C@@H]1C[C@H]1NCCc2cc(OC)c(OC)cc21,110% (inactive),103% (inactive),94.5% (inactive),106% (inactive),99.9% (inactive),60.1%,140% (inactive),-27.9% (inactive),86.3% (inactive),-7% (inactive),10.4% (inactive),3.93% (inactive),-3.02% (inactive),106% (inactive),-0.24 (inactive),-66% (inactive),14.4% (inactive)

# From PubChem BioAssay
